Test results as given in PubChem BioAssay AID1159580 (chemical genetic matrix, 2015).
Screen size: about 5,500 compounds; about 2,000 (36%) were called active. Another 18% or so got no clear call; they are omitted. The list shows a part of the results. A number with no mark means an inactive call. No stated cut-off is given here; in the data, active means normalized growth mostly below about 0.91 (no sharp cut-off); inconclusive means no clear call, values can overlap the other calls; inactive means mostly above about 0.92.

Test: chemical genetic growth profiling, strain panel (AID 1159580);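 further: tested at 20 µM; growth read once vehicle control cultures reached saturation at 30 °C; 1 = growth at the plate median or of vehicle wells; lower values mean less growth of the strain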
Settings: S. cerevisiae deletion strains, growth OD
[1] = locus YAL040C, strain CLN3, hits give low values
[2] = locus YCL061C, strain MRC1 (second series), hits give low values
[3] = locus YDR363W, strain ESC2, hits give low values
[4] = locus YER002W, strain NOP16, hits give low values
[5] = locus YGR078C, strain PAC10, hits give low values
[6] = locus YMR307W, strain GAS1, hits give low values
[7] = locus YNL128W, strain TEP1, hits give low values
[8] = locus YNL153C, strain GIM3, hits give low values
[9] = locus YNL175C, strain NOP13, hits give low values
[10] = locus YNL197C, strain WHI3, hits give low values
[11] = locus YNL224C, strain SQS1, hits give low values
[12] = locus YOR083W, strain WHI5 (second series), hits give low values
[13] = locus YPL241C, strain CIN2, hits give low values

## O=C1CN2Cc3c(ccc(Cl)c3Cl)N=C2N1
Locus YAL021C, strain ccr4, hits give low values
  normalized growth: 0.988
Locus YAL026C, strain drs2, hits give low values
  normalized growth: 0.976
Locus YAL030W, strain snc1, hits give low values
  normalized growth: 0.987
Locus YBL061C, strain skt5, hits give low values
  normalized growth: 1
Locus YBR009C, strain hhf1, hits give low values
  normalized growth: 0.966
Locus YBR023C, strain chs3, hits give low values
  normalized growth: 0.983
Locus YBR171W, strain sec66, hits give low values
  normalized growth: 0.967
Locus YBR231C, strain swc5, hits give low values
  normalized growth: 0.982
Locus YBR279W, strain paf1, hits give low values
  normalized growth: 0.978
Locus YCL011C, strain gbp2, hits give low values
  normalized growth: 0.975
Locus YCL016C, strain dcc1, hits give low values
  normalized growth: 0.978
Locus YCL061C, strain MRC1, hits give low values
  normalized growth: 0.984
Locus YCL069W, strain vba3, hits give low values
  normalized growth: 0.986
Locus YCR088W, strain abp1, hits give low values
  normalized growth: 1.03
Locus YDL005C, strain med2, hits give low values
  normalized growth: 0.96
Locus YDL040C, strain nat1, hits give low values
  normalized growth: 0.986
Locus YDR001C, strain nth1, hits give low values
  normalized growth: 1.05
Locus YDR069C, strain doa4, hits give low values
  normalized growth: 0.972
Locus YDR137W, strain rgp1, hits give low values
  normalized growth: 0.962
Locus YDR159W, strain sac3, hits give low values
  normalized growth: 0.965
Locus YDR195W, strain ref2
  normalized growth: 0.961
Locus YDR297W, strain sur2, hits give low values
  normalized growth: 0.97
Locus YDR334W, strain swr1, hits give low values
  normalized growth: 0.99
Locus YDR335W, strain msn5, hits give low values
  normalized growth: 1.01
Locus YDR392W, strain spt3, hits give low values
  normalized growth: 0.952
Locus YEL003W, strain gim4, hits give low values
  normalized growth: 0.98
Locus YEL037C, strain rad23, hits give low values
  normalized growth: 1.09 [resistant] (active)
Locus YEL061C, strain CIN8 (second series), hits give low values
  normalized growth: 1.04
Locus YER015W, strain faa2, hits give low values
  normalized growth: 1.03
Locus YER016W, strain bim1, hits give low values
  normalized growth: 0.979
Locus YER111C, strain swi4, hits give low values
  normalized growth: 1.1 [resistant] (active)
Locus YER155C, strain BEM2 (second series), hits give low values
  normalized growth: 1.02
Locus YFR010W, strain ubp6, hits give low values
  normalized growth: 1.02
Locus YGL167C, strain pmr1, hits give low values
  normalized growth: 0.968
Locus YGL173C, strain kem1, hits give low values
  normalized growth: 0.972
Locus YGL227W, strain vid30, hits give low values
  normalized growth: 0.969
Locus YGL240W, strain doc1, hits give low values
  normalized growth: 0.97
Locus YGL253W, strain hxk2, hits give low values
  normalized growth: 0.987
Locus YHR013C, strain ard1, hits give low values
  normalized growth: 0.956
Locus YHR027C, strain rpn1, hits give low values
  normalized growth: 0.996
Locus YHR030C, strain SLT2, hits give low values
  normalized growth: 0.984
Locus YHR079C, strain IRE1, hits give low values
  normalized growth: 0.996
Locus YHR142W, strain chs7, hits give low values
  normalized growth: 1.04
Locus YJL092W, strain hpr5, hits give low values
  normalized growth: 0.983
Locus YJL095W, strain BCK1 (second series), hits give low values
  normalized growth: 0.982
Locus YJL095W, strain BCK1, hits give low values
  normalized growth: 0.973
Locus YJL115W, strain asf1, hits give low values
  normalized growth: 1.08
Locus YJL129C, strain trk1, hits give low values
  normalized growth: 0.978
Locus YJL154C, strain vps35, hits give low values
  normalized growth: 0.976
Locus YJL164C, strain tpk1, hits give low values
  normalized growth: 0.999
Locus YJL166W, strain qcr8, hits give low values
  normalized growth: 0.993
Locus YJL187C, strain SWE1, hits give low values
  normalized growth: 0.977
Locus YJR066W, strain TOR1, hits give low values
  normalized growth: 0.929
Locus YKL160W, strain elf1, hits give low values
  normalized growth: 0.996
Locus YKR026C, strain gcn3, hits give low values
  normalized growth: 0.97
Locus YKR091W, strain srl3, hits give low values
  normalized growth: 0.987
Locus YLL001W, strain dnm1, hits give low values
  normalized growth: 0.956
Locus YLL026W, hits give low values
  normalized growth: 0.975
Locus YLL041C, strain sdh2, hits give low values
  normalized growth: 0.975
Locus YLR027C, strain aat2, hits give low values
  normalized growth: 0.991
Locus YLR113W, strain HOG1, hits give low values
  normalized growth: 1.01
Locus YLR221C, strain rsa3, hits give low values
  normalized growth: 1
Locus YLR258W, strain gsy2, hits give low values
  normalized growth: 0.979
Locus YLR262C, strain YPT6 (second series), hits give low values
  normalized growth: 0.985
Locus YLR320W, strain mms22, hits give low values
  normalized growth: 1.01
Locus YLR342W, strain FKS1, hits give low values
  normalized growth: 1.11 [resistant] (active)
Locus YLR357W, strain rsc2, hits give low values
  normalized growth: 0.925
Locus YLR370C, strain arc18, hits give low values
  normalized growth: 0.97
Locus YLR384C, strain iki3, hits give low values
  normalized growth: 1.02
Locus YML120C, strain ndi1, hits give low values
  normalized growth: 0.996
Locus YMR058W, strain fet3, hits give low values
  normalized growth: 0.978
Locus YMR125W, strain sto1, hits give low values
  normalized growth: 0.92
Locus YMR129W, hits give low values
  normalized growth: 0.964
Locus YMR205C, strain PFK2, hits give low values
  normalized growth: 0.949
Locus YMR231W, strain pep5, hits give low values
  normalized growth: 0.968
Locus YNL071W, strain lat1, hits give low values
  normalized growth: 0.985
Locus YNL183C, strain NPR1, hits give low values
  normalized growth: 0.941
Locus YNL209W, strain ssb2, hits give low values
  normalized growth: 0.987
Locus YNL248C, strain rpa49, hits give low values
  normalized growth: 0.997
Locus YNL322C, strain KRE1 (second series), hits give low values
  normalized growth: 0.985
Locus YNR049C, strain mso1, hits give low values
  normalized growth: 1.02
Locus YOR001W, strain rrp6, hits give low values
  normalized growth: 0.996
Locus YOR070C, strain gyp1, hits give low values
  normalized growth: 1.03
Locus YOR080W, strain dia2, hits give low values
  normalized growth: 0.963
Locus YOR083W, strain WHI5, hits give low values
  normalized growth: 0.999
Locus YOR106W, strain vam3, hits give low values
  normalized growth: 0.991
Locus YOR231W, strain MKK1, hits give low values
  normalized growth: 0.989
Locus YOR265W, strain rbl2, hits give low values
  normalized growth: 0.988
Locus YOR270C, strain vph1, hits give low values
  normalized growth: 0.957
Locus YOR290C, strain snf2, hits give low values
  normalized growth: 0.957
Locus YPL051W, strain arl3, hits give low values
  normalized growth: 1
Locus YPL078C, strain atp4, hits give low values
  normalized growth: 0.995
Locus YPL106C, strain sse1, hits give low values
  normalized growth: 0.958
Locus YPL240C, strain hsp82, hits give low values
  normalized growth: 0.97
Locus YPL256C, strain CLN2, hits give low values
  normalized growth: 1.01

## C[C@@H]1C(=O)NC2=Nc3cccc(Cl)c3CN21
Locus YAL013W, strain DEP1, hits give low values
  normalized growth: 0.983
[1]
  normalized growth: 1
[2]
  normalized growth: 1
Locus YDR150W, strain NUM1, hits give low values
  normalized growth: 1.01
[3]
  normalized growth: 1
[4]
  normalized growth: 1
[5]
  normalized growth: 1
Locus YGR229C, strain SMI1, hits give low values
  normalized growth: 1
[6]
  normalized growth: 1
[7]
  normalized growth: 1.01
[8]
  normalized growth: 0.982
[9]
  normalized growth: 0.992
[10]
  normalized growth: 1
[11]
  normalized growth: 1
Locus YNL322C, strain KRE1, hits give low values
  normalized growth: 0.997
[12]
  normalized growth: 1.01
Locus YPL055C, strain LGE1, hits give low values
  normalized growth: 1.02
[13]
  normalized growth: 1

## CN1CC(O)C(O)C(O)C1CO (stereo unspecified)
[1]
  normalized growth: 1
[2]
  normalized growth: 1
[3]
  normalized growth: 0.997
[4]
  normalized growth: 1.01
[5]
  normalized growth: 1.01
[6]
  normalized growth: 0.998
[7]
  normalized growth: 0.975
[8]
  normalized growth: 1.01
[9]
  normalized growth: 0.992
[10]
  normalized growth: 1
[11]
  normalized growth: 0.992
[12]
  normalized growth: 1
[13]
  normalized growth: 1.01
